# Shiga inhibitor = blocks Shiga toxin action in Vero cells. AID 2315. inhibition, % at 38.7 µM. Vero cells, Shiga toxin protein synthesis inhibition reporter. 290,000 tested, 9.2% active; in the data active means inhibition mostly above about 28%, no sharp cut-off; inactive means mostly below about 43%; further: 0% is about no effect
# Pf growth 48h = P. falciparum growth inhibition at 48 hours (one generation). 310,000 tested, 5.9% active. AID 504832. P. falciparum luciferase growth in erythrocytes, 48 h. Potency, µM (titrated, usually from 28.7 µM), inactives show top-dose activity change, negative = inhibition, actives largely listed as inhibitors; further: potency means the concentration at half of the fitted maximal effect; on the % scale 0 is the no-effect control and ±100 the full control effect
#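 Read-out is firefly luciferase luminescence from an integrated reporter in P. falciparum, so falling signal marks reduced parasite growth. Infected erythrocytes were at 2% hematocrit and 0.1% parasitemia (final) in Albumax-supplemented RPMI 1640.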
# Cycloheximide cs = counter-screen hit for Shiga toxin inhibitors, cycloheximide; AID 2314; cell reporter, cycloheximide protein synthesis inhibition counterscreen; 300,000 tested, 12% active; max response, %; in the data active means max response mostly above about 13%, no sharp cut-off; inactive means mostly below about 14%; further: read at 38.3 µM for the half of the compounds with a filed dose; 0% is about no effect
# SARS PLP yeast = inhibitors of SARS-CoV papain-like protease in yeast. AID 485353. 330,000 tested, 0.19% active. S. cerevisiae expressing SARS-CoV PLpro, growth rescue. Potency, µM (highest dose often 32.9 µM), without a hit: at the highest dose activity, positive = growth rescue, usual class: activators; calls by dose curve; further: potency means the concentration at half of the fitted maximal effect; 0% is about no effect; nearly all actives have a fitted effect of over 55% in size
# Pf growth 96h = P. falciparum growth inhibition at 96 hours; 320,000 tested, 6.9% active; AID 504834; P. falciparum luciferase reporter growth, 96 h; Potency, µM (highest dose often 28.7 µM), without a hit: at the highest dose activity change, negative = inhibition, hits mostly inhibitors; further: potency means the concentration at half of the fitted maximal effect; on the % scale 0 is the no-effect control and ±100 the full control effect
#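 96 h incubation, 37 C, 5% CO2, of luciferase-reporter P. falciparum-infected RBCs (2% hematocrit, 0.05% parasitemia final) with test compounds; endpoint luminescence.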
# NS1 inh = inhibitors of influenza NS1 protein function; Potency, µM (titrated, usually from 46.1 µM), inactives show at the highest dose activity, positive = more growth; 270,000 tested, 0.4% active; AID 2326; calls by dose curve; further: potency means the concentration at half of the fitted maximal effect; actives are rising curves; nearly all actives have a fitted effect of over 50% in size
#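 OD600 was taken as the measure of yeast growth restored by compound in an NS1-expressing S. cerevisiae strain. Cells had been washed out of glucose medium and diluted 1:100 into galactose -URA medium, pH 6.0.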
# * marks the source's active call; other numbers are inactive results; i = inactive; ? = inconclusive; / = not tested or not shown; [ ] = dose if it differs, or a comment. Hits are enriched below; roughly 21% of the tested compounds scored in any of these assays. Unless noted, the call rests on the fitted dose curve; in most records, active means well fitted inhibition curve with a large enough effect; inconclusive means small, poorly fitted or top-dose-only effect, or another doubt; inactive means no such curve, though single readings can be large or run the other way.
SMILES,Shiga inhibitor,Pf growth 48h,Cycloheximide cs,SARS PLP yeast,Pf growth 96h,NS1 inh
CCC(CC)NC(=O)Nc1ccc(F)cc1F,-13.0,7.0%,-1.5,0.6%,?,4.5%
CCOC(=O)CCS(=O)(=O)c1ccc(-c2ccc(S(=O)(=O)CCC(=O)OCC)cc2)cc1,-22.1,-2.6%,-4.5,4.8%,13.3%,3.1%
O=C(Nc1cc(C(F)(F)F)ccc1Cl)C(Sc1nnc(-c2cccs2)o1)c1ccccc1 (stereo not drawn),33.1*,19.2%,14.7*,-11.2%,-11.8%,14.6%
Cc1nnc(SCC(=O)N/N=C/c2ccc(-c3ccc(C)c(Cl)c3)o2)s1,39.6,17.5%,17.4*,-12.2%,?,7.4%
Cc1ccccc1NC(=O)CN1C(=O)CSc2ccc(S(=O)(=O)N3CCCC3)cc21,2.2,-15.9%,-6.2,8.6%,13.1µM*,6.5%
COC(=O)C1=C(c2ccc(-c3ccccc3)c(F)c2)C[C@@H]2CC[C@H]1N2C(=O)NC(C)C,/,?,/,2.7%,?,/
COc1cc(NC(=O)COC(=O)c2ccc(C)c(S(=O)(=O)N3CCCCC3)c2)c(C)cc1[N+](=O)[O-],57.3*,6.3%,71.7*,2.8%,?,?
Cc1cc(O)ccc1Nc1nc(-c2cccnc2)cs1,51.2*,199.8%,31.0*,-4.0%,?,4.1%
CC1=C(C(=O)Nc2cc(C(=O)NCCCOC(C)C)ccc2C)SCCO1,-7.1,6.3%,-0.4,1.6%,1.5%,0.3%
O=CNc1ncn[nH]1,/,/,/,/,/,-1.0%
c1ccc2nc(-c3ccc(N4CCOCC4)cc3)ccc2c1,67.2*,69.3%,32.5*,-6.2%,104.7%,7.9%
Cc1nn(-c2ccccc2)c(C)c1C(=O)OCC(=O)N(C)C1CCS(=O)(=O)C1 (stereo not drawn),61.1*,138.7%,33.0*,0.4%,169.0%,/
COc1ccc(OC)c(C(=O)Cn2c3[n+](c4ccc(C(F)(F)F)cc42)CCCCC3)c1,-6.3,?,-3.3,-0.5%,0.522µM*,-1.9%
COc1ccc(OC)c(-c2csc(N(C)C(=O)c3ccco3)n2)c1,/,17.1%,1.2,-0.7%,?,12.0%
Cc1cc(O)ccc1Nc1nc(-c2cccs2)cs1,69.2*,399.2%,35.8*,-1.6%,4.4%,/
CSc1nc(N)c2c(C)c(C)sc2n1,-1.0,-2.4%,-2.4,-2.2%,-5.2%,2.2%
COc1ccc(/C(C)=N/Nc2cccc(C(=O)O)c2)cc1OC,186.5*,i,104.4*,3.9%,193.1%,/
Cc1ccnc2c(N3C(=O)C4C5c6ccccc6C(c6ccccc65)C4C3=O)cccc12 (stereo not drawn),-15.3,?,1.4,10.5%,5.22µM*,-8.3%
COc1cc(OC)cc(C(=O)NNC(=O)CCC(=O)c2cccs2)c1,13.6,4.4%,-2.0,-4.7%,-7.6%,-3.4%
Cc1ccc2nc(NC(=O)CN3C(=O)C4CC=CCC4C3=O)sc2c1 (stereo not drawn),13.6,32.5%,13.6*,0.5%,64.8%,/
CN(C)/C=N/C(=S)Nc1ccc(Cl)cc1,65.4*,11.1%,34.8*,-0.6%,-17.9%,-2.9%
CCOc1ccc(/C=C/c2[nH]c(=O)[nH]c(=O)c2[N+](=O)[O-])cc1,/,-2.6%,-2.5,0.3%,166.3%,11.4%
Cc1cc2nc(C3CCN(Cc4nnnn4Cc4ccccc4)CC3)[nH]c2cc1C,-16.1,?,-0.7,3.4%,5.22µM*,-7.9%
COc1cc(C(=O)NC2=C(C#N)CCC2)cc(OC)c1OC,-10.6,-11.2%,-0.8,-0.5%,19.8%,-2.9%
CCN1CCCc2cc(CN(CCN3CCOCC3)C(=S)Nc3cccc(C)c3)ccc21,24.3,?,7.2,4.9%,11.7µM*,/
SMILES,Shiga inhibitor,Pf growth 48h,Cycloheximide cs,SARS PLP yeast,Pf growth 96h,NS1 inh
COc1ccc(-c2cc(=O)oc3cc(OCC(C)=O)ccc23)cc1,2.7,-1.9%,-1.9,-23.6%,9.4%,-5.2%
O=C(Cc1ccccc1)Nc1cccc(-c2nc3ncccc3o2)c1,21.7,-5.4%,5.1,4.3%,/,-11.0%
Cc1c(NC(=O)c2ccc(N3C(=O)C4C5C=CC(C5)C4C3=O)cc2)c(=O)n(-c2ccccc2)n1C (stereo not drawn),-23.6,11.7%,-3.1,-2.5%,32.8%,-19.3%
Cc1cc(=O)[nH]c(N=N/C(=N/Nc2ccc(O)cc2)c2ccccc2)n1,100.2*,?,48.7*,2.7%,/,-63.8%
CCOc1ccc(OCC)c(NC(=O)C2CCCN(c3ncccn3)C2)c1 (stereo not drawn),-4.1,-17.6%,-0.7,2.2%,-16.6%,-7.0%
O=C(c1cc(COc2ccc(F)c(F)c2)on1)N1CCSCC1,62.3*,25.1%,46.5*,-1.6%,7.7%,-14.4%
CCOC(=O)C(C)Sc1nnc(Cc2cc(=O)[nH]c(=O)[nH]2)n1-c1ccc(OCC)cc1 (stereo not drawn),-7.0,/,-1.3,-3.8%,9.28µM*,4.9%
CCn1c(C)nc2cc(C(=O)NNC(=S)Nc3ccc(OC)cc3)ccc21,-2.6,?,9.2,-1.1%,?,/
COc1cccc(C(=O)COc2cccc(NC(=O)c3ccco3)c2)c1,14.6,0.0%,5.4,-1.3%,-4.2%,-2.5%
c1ccc(CSC2=NCCS2)cc1,120.4*,16.6%,29.0,1.8%,-15.8%,/
O=C(N/N=C/c1ccccc1Cl)c1ccc(F)cc1,72.1*,197.6%,56.3*,?,65.5%,-16.1%
CN(C)C1(CNC(=O)C2CCN(S(=O)(=O)c3ccccc3C(F)(F)F)CC2)CCCCC1,-13.1,?,-4.0,-0.2%,?,3.4%
Cc1cccc(NC2CCCCC2NS(=O)(=O)c2ccccc2)c1 (stereo not drawn),7.0,?,5.1,7.0%,?,-10.6%
CC(=O)c1ccc(NC(=O)CSc2nnc(-c3ccco3)o2)cc1,36.5,41.8%,17.2*,0.5%,?,-4.5%
COc1ccc(-n2nc(C(=O)NCC(=O)NC(C)C)c3ccccc3c2=O)c(OC)c1,-4.6,15.0%,-2.6,1.1%,20.1%,-0.3%
Cc1c(Cl)cccc1NC(=O)CNC(=O)Cc1c[nH]c2ccccc12,/,-26.3%,/,0.6%,?,/
O=C(CN1CCc2ccccc2C1)NC1CCCC1,-2.2,0.7%,6.2,-0.2%,-5.3%,3.6%
CN(C)CCCNC(NC(=O)c1cccs1)C(Cl)(Cl)Cl (stereo not drawn),-9.0,1.0%,-2.9,-2.5%,?,-1.9%
COc1ccc(/C=N/NC(=O)c2ccc(COCC(F)(F)C(F)F)cc2)cc1,-1.4,-8.5%,-3.0,-4.5%,-12.9%,3.5%
COc1ccc(-n2c(SCC(=O)N(C)C3CCS(=O)(=O)C3)nc3ccc(O)cc3c2=O)cc1OC (stereo not drawn),/,/,/,-1.7%,/,/
O=C(N1CCCCC1)C12CC3CC(C1)CC(C(=O)N1CCCCC1)(C3)C2,-4.1,-18.4%,-1.9,-2.6%,/,4.4%
CCCn1c(CN2CCN(C(=O)OCC)CC2)nc2cc([N+](=O)[O-])ccc21,9.2,-22.6%,-2.4,0.2%,398.6%,-2.8%
O=[N+]([O-])c1ccccc1OCCCN1CCc2ccccc2C1,26.8,-7.9%,9.9*,0.2%,-99.7%,8.7%
CCOC(=O)c1c(C)[nH]c(C(=O)COC(=O)C2CC2C)c1C (stereo not drawn),59.7*,91.8%,47.2*,-0.7%,85.1%,4.1%
O=C(Cc1ccccc1)NC(C(=O)O)C(O)c1ccc([N+](=O)[O-])cc1 (stereo not drawn),-1.0,23.2%,0.8,-0.5%,10.4µM*,1.8%
